This note sets out measurements from PubChem BioAssay (NCI).

About 83,000 compounds went through this panel and 20% of them were active in at least one assay; those are over-represented in the sample as a whole.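 Activity criterion: percent growth below 10, measured after cells in 96-well plates were exposed to a single compound concentration for 48 hours.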 Unmarked numbers belong to inactive results. Calls of active or inactive are those of the source.

Experiment in all cases: NCI-60 one-dose screen, 48 h (100 = growth as untreated, 0 = no growth, -100 = all killed)
For one test, the system named is DU-145 prostate. The note with it: 10 µM unless noted.
A further test concerns K-562 leukemia. The note with it: 10 µM unless noted.
For the next test, the system named is MALME-3M melanoma. The settings on record: 10 µM unless noted.
For another test, the system named is MDA-MB-231 breast. The settings on record: 10 µM unless noted.
A further test has as its system RXF 393 renal. The note with it: 10 µM unless noted.
For another test, the system named is SF-268 CNS. The note with it: 10 µM unless noted.
Another test concerns SF-295 CNS. The note with it: 10 µM unless noted.
In a further test the test system is SF-539 CNS. The note with it: 10 µM unless noted.
The subject of another test is UACC-257 melanoma. The settings on record: 10 µM unless noted.
A further test deals with M14 melanoma. The note with it: 10 µM unless noted.
A further test relates to HCT-15 colon. The note with it: 10 µM unless noted.
The next test deals with HT29 colon. The note with it: 10 µM unless noted.
A further test concerns SNB-19 CNS. The settings on record: 10 µM unless noted.
The next test relates to U251 CNS. The settings on record: 10 µM unless noted.
In the next test the test system is PC-3 prostate. The note with it: 10 µM unless noted.
The next test concerns SK-MEL-5 melanoma. The note with it: 10 µM unless noted.
Another test relates to UACC-62 melanoma. The note with it: 10 µM unless noted.
A further test has as its system LOX IMVI melanoma. The note with it: 10 µM.
A further test concerns SK-MEL-28 melanoma. The note with it: 10 µM unless noted.
The subject of another test is SNB-75 CNS. The settings on record: 10 µM unless noted.

On to `CN1C(=O)/C(=C/c2ccc(C(=O)Nc3ncc(Cc4ccc(Cl)cc4Cl)s3)cc2)SC1=S`, for which the growth with DU-145 prostate was 30.7%; in the test on K-562 leukemia, 24.3%; with MALME-3M melanoma, 23.1%; in the test on MDA-MB-231 breast, 43.6%; with RXF 393 renal it was 30.9%; with SF-268 CNS, 47%. The growth is 10.8% with SF-295 CNS; 36.9% with SF-539 CNS; 33.1% in the test on UACC-257 melanoma; 11.6% with M14 melanoma; 25.7% in the test on HCT-15 colon; 19.7% with HT29 colon. For the same compound, the growth with SNB-19 CNS was 66.6%; in the test on U251 CNS it was 72.7%; in the test with PC-3 prostate, 38.9%; with SK-MEL-5 melanoma, 17.1%; in the test with UACC-62 melanoma, 8.83% (active); with LOX IMVI melanoma, 29.7%. For the same compound, the growth with SK-MEL-28 melanoma was 41%.

Turning to `COc1ccc(C(SCCNCc2cc(N(C)C)ccn2)(c2ccccc2)c2ccccc2)cc1`, the growth in the test with DU-145 prostate is 7.05% (active); with K-562 leukemia, -28.5% (active); with MALME-3M melanoma, -91.4% (active); with MDA-MB-231 breast it was -33.4% (active); in the test with RXF 393 renal, -21.4% (active); with SF-268 CNS, 22.1%. Also, the growth with SF-295 CNS is -58.8% (active); in the test with SF-539 CNS, -93% (active); in the test on UACC-257 melanoma it was -20.9% (active); with M14 melanoma, -46.3% (active); in the test on HCT-15 colon, -19.5% (active); in the test with HT29 colon it was -60.2% (active). Besides, the growth with SNB-75 CNS was -0.256% (active); in the test with U251 CNS, -33.9% (active); in the test on PC-3 prostate, 2.15% (active); in the test on SK-MEL-5 melanoma it was -100% (active); in the test on UACC-62 melanoma it was -3.86% (active); in the test on LOX IMVI melanoma it was -98.9% (active). In addition, the growth in the test on SK-MEL-28 melanoma is -65.3% (active).

For the compound `CCCCCCCCc1ccc(C(=O)Nc2cccc(P(=O)(O)O)c2)cc1`, the growth in the test on DU-145 prostate was 107%; in the test on K-562 leukemia, 97.6%; in the test on MALME-3M melanoma it was 106%; in the test with MDA-MB-231 breast, 116%; with RXF 393 renal, 129%; in the test on SF-268 CNS it was 107%. For the same compound, the growth with SF-295 CNS was 96.5%; in the test on SF-539 CNS it was 97.4%; in the test on UACC-257 melanoma it was 97.1%; in the test on M14 melanoma it was 96.2%; in the test on HCT-15 colon, 100%; with HT29 colon, 114%. Besides, the growth with SNB-75 CNS was 99.9%; in the test with U251 CNS it was 108%; in the test on PC-3 prostate it was 92.9%; with SK-MEL-5 melanoma it was 97.7%; in the test on UACC-62 melanoma it was 91.8%; in the test with LOX IMVI melanoma, 103%. For the same compound, in the test with SK-MEL-28 melanoma, the growth is 107%.

As for `Cc1ccc(-c2nc(C#N)c(S(=O)(=O)N3CCN(S(=O)(=O)c4ccc(Cl)cc4)CC3)o2)cc1`, the growth was 97.4% with DU-145 prostate; 56.9% with K-562 leukemia; 79.1% in the test on MALME-3M melanoma; 90.9% in the test on MDA-MB-231 breast; 56.6% in the test with RXF 393 renal; 75.8% in the test on SF-268 CNS. Further, the growth was 110% in the test on SF-295 CNS; 70.5% with SF-539 CNS; 89.5% in the test on UACC-257 melanoma; 91.5% in the test on M14 melanoma; 103% in the test with HCT-15 colon; 117% with HT29 colon. The growth in the test with SNB-19 CNS was 68.9%; with U251 CNS it was 62.1%; with PC-3 prostate it was 101%; with SK-MEL-5 melanoma it was 94.4%; in the test with UACC-62 melanoma, 83.5%; with LOX IMVI melanoma, 0.237% (active).

With `Cn1cc(-c2cc(N)n3nc(-c4cn(C)c5ncc(Br)cc45)cc3n2)c2cc(Br)cnc21`, the growth with DU-145 prostate was 5.43% (active); with K-562 leukemia, -41.6% (active); with MALME-3M melanoma, -66.6% (active); in the test with MDA-MB-231 breast it was 6.75% (active); with RXF 393 renal, 23.1%; in the test on SF-268 CNS, 50%. The growth in the test with SF-295 CNS is -63.5% (active); in the test on SF-539 CNS it was -83.4% (active); with UACC-257 melanoma, 60.3%; in the test on M14 melanoma it was -64.7% (active); with HCT-15 colon, -76.6% (active); in the test on HT29 colon, -85% (active). Also, the growth in the test with SNB-19 CNS was 10%; in the test on U251 CNS, -62.1% (active); in the test on PC-3 prostate, 1.06% (active); in the test with SK-MEL-5 melanoma it was 34.8%; in the test on UACC-62 melanoma it was -82.3% (active); in the test on LOX IMVI melanoma, -100% (active). Besides, the growth in the test with SK-MEL-28 melanoma is -49.9% (active).

As to `CC(/C=C1\SC(=S)N(CCCC(=O)NC(CC(C)C)C(=O)O)C1=O)=C\c1ccccc1` (stereo not given), the growth was 98.7% in the test on DU-145 prostate; 82.8% in the test with K-562 leukemia; 104% in the test on MALME-3M melanoma; 99.8% in the test on MDA-MB-231 breast; 96.2% with RXF 393 renal; 100% with SF-268 CNS. Moreover, the growth in the test on SF-295 CNS is 97.4%; in the test with SF-539 CNS, 96%; in the test with UACC-257 melanoma, 104%; in the test with M14 melanoma, 78.6%; with HCT-15 colon it was 98.6%; with HT29 colon it was 119%. Also, the growth is 93.8% in the test on SNB-19 CNS; 79.6% in the test with U251 CNS; 55.9% in the test on PC-3 prostate; 88.1% in the test with SK-MEL-5 melanoma; 76% in the test with UACC-62 melanoma; 53.2% in the test with LOX IMVI melanoma.

Turning to `O=C(/C=C/Nc1ccc2oc(=O)ccc2c1)c1cc2cc(Br)ccc2oc1=O`, the growth in the test on DU-145 prostate was 122%; in the test with K-562 leukemia, 110%; in the test with MALME-3M melanoma, 95.2%; with MDA-MB-231 breast, 94.1%; with RXF 393 renal it was 121%; in the test on SF-268 CNS it was 107%. For the same compound, the growth in the test with SF-295 CNS was 102%; in the test with SF-539 CNS, 97.4%; in the test with UACC-257 melanoma, 91.2%; with M14 melanoma, 99.4%; in the test with HCT-15 colon it was 102%; with HT29 colon, 103%. Moreover, the growth with SNB-19 CNS was 97.5%; in the test on U251 CNS, 102%; in the test on PC-3 prostate, 98%; in the test on SK-MEL-5 melanoma, 103%; in the test on UACC-62 melanoma, 97.5%; in the test on LOX IMVI melanoma, 99.3%. Also, the growth with SK-MEL-28 melanoma is 112%.

`CC(C)Sc1nc(NCCc2c[nH]c3ccccc23)c(C#N)c(-c2ccc(F)cc2)n1`: the growth is 40.6% in the test on DU-145 prostate; 9.31% (active) in the test with K-562 leukemia; 80.6% with MALME-3M melanoma; 11.2% in the test with MDA-MB-231 breast; -3.65% (active) with RXF 393 renal; 45.1% in the test with SF-268 CNS. Also, the growth was 49.4% in the test on SF-295 CNS; 40.1% in the test on SF-539 CNS; 90.2% with UACC-257 melanoma; 46.8% in the test on M14 melanoma; 5.84% (active) with HCT-15 colon; -6.22% (active) in the test with HT29 colon. For the same compound, the growth in the test on SNB-75 CNS was 73%; in the test on U251 CNS, 20.7%; in the test with PC-3 prostate it was 15%; with SK-MEL-5 melanoma, 24.1%; with UACC-62 melanoma, 58.8%; with LOX IMVI melanoma, -17.3% (active). In addition, in the test on SK-MEL-28 melanoma, the growth is 71.1%.
